# This is a sample that favours compounds with a hit; in the whole collection about 3.8% have one here.
# Mdm2-MdmX inh: disrupts the human Mdm2-MdmX interaction | O15151+Q00987 | SaOS-2 split-luciferase Mdm2/MdmX complementation, luminescence | inhibition, % at 8 µM | 330,000 compounds, 3% hits;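 active = inhibition of at least 50% at 8 µM in the primary screen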
# Target sequence (O15151 whole entry, looked up): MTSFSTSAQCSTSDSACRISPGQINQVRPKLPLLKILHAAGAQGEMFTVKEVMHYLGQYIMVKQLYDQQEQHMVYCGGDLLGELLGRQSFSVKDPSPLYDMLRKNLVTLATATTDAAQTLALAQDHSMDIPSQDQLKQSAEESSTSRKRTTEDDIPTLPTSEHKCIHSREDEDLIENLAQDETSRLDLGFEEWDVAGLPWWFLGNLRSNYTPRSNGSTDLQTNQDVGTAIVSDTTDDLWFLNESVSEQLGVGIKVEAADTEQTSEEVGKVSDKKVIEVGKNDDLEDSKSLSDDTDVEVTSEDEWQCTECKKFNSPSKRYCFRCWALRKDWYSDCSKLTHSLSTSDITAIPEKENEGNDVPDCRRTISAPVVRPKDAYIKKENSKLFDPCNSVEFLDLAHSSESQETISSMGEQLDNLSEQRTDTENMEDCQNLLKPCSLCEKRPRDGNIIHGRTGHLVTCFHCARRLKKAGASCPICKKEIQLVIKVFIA
# Target sequence (Q00987 whole entry, looked up): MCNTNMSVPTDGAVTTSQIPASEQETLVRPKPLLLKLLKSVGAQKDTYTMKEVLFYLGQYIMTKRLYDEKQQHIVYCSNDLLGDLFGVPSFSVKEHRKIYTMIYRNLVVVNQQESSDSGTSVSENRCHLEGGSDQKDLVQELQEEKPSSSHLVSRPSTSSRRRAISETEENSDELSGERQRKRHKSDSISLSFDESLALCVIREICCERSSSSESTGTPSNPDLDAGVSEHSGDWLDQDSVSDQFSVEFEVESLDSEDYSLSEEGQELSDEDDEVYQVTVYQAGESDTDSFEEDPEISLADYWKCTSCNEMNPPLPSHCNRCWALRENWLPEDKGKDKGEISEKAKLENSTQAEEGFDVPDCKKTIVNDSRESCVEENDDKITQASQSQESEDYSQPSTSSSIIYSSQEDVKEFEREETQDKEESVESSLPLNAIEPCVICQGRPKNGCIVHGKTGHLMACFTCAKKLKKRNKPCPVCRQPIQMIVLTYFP
# 697 NFkB inh: inhibitors of the PMA/ionomycin-induced NF-kB reporter in 697 B cells; 697 B-cell NF-kB luciferase reporter, 16 h; inhibition, % at 4 µM; 330,000 compounds, 0.33% hits; AID 435022; in the data active = inhibition above about 35%
# Shn3 inh set2: inhibitors of Schnurri-3 3'UTR reporter in osteoblasts; 360,000 compounds, 0.52% hits; AID 588674; inhibition, % at 12.5 µM; Clone20 osteoblast Shn3 3'UTR firefly luciferase, 24 h;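 active = mean inhibition of at least 75% with every replicate also reaching 75%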;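 note: 0% = median of neutral control wells and 100% = pilot-screen positive control compound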
# Jurkat NFkB inh: lowers PMA/ionomycin-induced NF-kB signal in Jurkat cells | PMA/ionomycin-induced NF-kB luciferase reporter, luminescence | inhibition, % at 4 µM | 330,000 compounds, 0.53% hits | AID 435003; in the data active = inhibition above about 50%
# Gli-Sufu antag: Gli-Sufu pathway antagonism; Sufu-KO-LIGHT fibroblasts, Gli luciferase reporter luminescence; inhibition, % at 5 µM; 340,000 compounds, 0.74% hits;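 active = inhibition above about 55%, limit read from the data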;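 note: 0% = DMSO-treated cells and 100% = wells with medium but no cells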
# * hit, by the source's call; . = not tested or not shown.
SMILES,Mdm2-MdmX inh,697 NFkB inh,Shn3 inh set2,Jurkat NFkB inh,Gli-Sufu antag
C=CC[n+]1ccc(/C=C2\C=Cc3cc(C)ccc3N2CC)c2ccccc21,.,.,70.7,.,88.0*
Cc1ccc(S(=O)(=O)N(C)C)cc1NC(=O)COC(=O)C1=COCCO1,18.6,11.7,-5.1,8.2,7.9
COc1ccccc1-c1cc(C(F)(F)F)nc(S(=O)(=O)CCCC(=O)Nc2cccnc2Cl)n1,.,.,90.7*,.,-1.4
COc1ccc(CC(N)c2csc(NC(=O)Nc3cccc(C(F)(F)F)c3)n2)cc1 (centres undefined),.,.,96.4*,.,.
COc1ccc2c(c1)/C(=C\c1cccc(/C=C3/C(=O)Nc4ccc(OC)cc43)n1)C(=O)N2,.,.,95.8*,.,7.6
Cc1cc(CN2CCOCC2)c(O)c(C2(C)CCCCC2)c1,11.0,-19.9,86.5*,-13.1,0.5
O=C(Nc1cccc(F)c1)c1cc(S(=O)(=O)NCCC2=CCCCC2)ccc1F,18.2,-8.9,88.7*,8.0,37.3
CC(=O)n1cc(CO)c2ccccc21,16.0,11.5,-3.0,-5.0,-4.8
COc1ccc(C(C)=NNC(=O)c2cccc(S(=O)(=O)N3CCCC3)c2)cc1,3.6,2.2,12.8,-8.7,0.6
Cc1nn(-c2ccccc2)c(C)c1C(=O)OC(C)C(=O)NC1CCCCC1 (centres undefined),22.3,-14.0,83.2*,10.7,11.3
Cc1ccc2oc(=O)c3cnn(CC(=O)N4CCc5ccccc5C4)c3c2c1,-7.0,5.6,6.0,8.1,-3.5
C(=N\NC1=Nc2cccc3cccc1c23)/c1ccccn1,.,.,49.8,.,70.0*
CC(=O)c1ccc(NC(=O)Nc2ccncc2)cc1,12.9,8.5,3.0,-10.5,-1.4
O=C1CC2(CCN(C(=O)c3ccccc3F)CC2)Oc2ccccc21,7.3,3.9,87.3*,-15.9,6.9
COc1cccc(/C=N/NC(=O)c2cc3cc([N+](=O)[O-])ccc3s2)c1O,.,.,91.4*,.,76.9*
N#CC(C#N)=C(Nc1ccc(F)cc1)SCc1cccc(Br)c1,.,.,77.0,.,64.4*
CC(Sc1nnc(-c2ccc(OC(F)F)cc2)n1N)C(=O)NCC1CCCO1 (centres undefined),5.2,6.7,0.2,7.6,-7.1
CCC(OC(=O)c1ccc(S(C)(=O)=O)c([N+](=O)[O-])c1)C(=O)NC1C2CC3CC(C2)CC1C3 (centres undefined),.,.,96.1*,.,.
Cc1ccc(C(=O)N2N=C(c3ccccc3O)CC2c2ccccc2)cc1 (centres undefined),27.1,3.6,-0.6,-2.4,11.8
CCOC(=O)c1c(NC(=O)C2c3ccccc3Oc3ccccc32)sc(C(C)=O)c1C,34.6,-2.9,88.8*,6.9,19.8
Nc1nc(N)c2cc(S(=O)(=O)c3ccc4ccccc4c3)ccc2n1,.,.,85.1*,.,.
CCOc1ccc2nc(NC(=O)COC)sc2c1,-92.8,-122.0,-37.3,-69.9,-118.8
Cc1ccc(NC(=O)c2cc(S(=O)(=O)NCCC3=CCCCC3)ccc2F)cc1F,13.9,-43.7,92.0*,19.7,21.0
CCOc1ccc(/C=C/[N+](=O)[O-])c2ccccc12,46.5,18.4,95.0*,-1.5,6.2
CC(=O)Nc1nccc(-c2cc(-c3ccccc3)no2)n1,-43.6,-36.9,.,-59.6,-50.8
SMILES,Mdm2-MdmX inh,697 NFkB inh,Shn3 inh set2,Jurkat NFkB inh,Gli-Sufu antag
Cc1cccc(C(=O)N[C@H](C(=O)OCC(=O)NC(=O)c2cccn2C)C(C)C)c1,-14.2,19.1,-11.7,-0.3,-4.5
Cc1cc(F)ccc1-c1cc(C(=O)N2CCN(c3ccncc3)CC2)[nH]n1,.,.,-2.6,.,.
O=C(N/N=C/c1cc2cc3c(cc2nc1Cl)OCO3)c1ccncc1,7.5,-15.2,-9.7,0.8,-8.0
CC(=O)OC[C@]12CC[C@H]3[C@@](C)(CC[C@H]4C(C)(C)CCC[C@]34C)[C@@H]1CC(C1=CC(=O)OC1O)O2 (some centres undefined),.,.,98.1*,.,.
CCCCn1c(N)c(N(Cc2ccccc2OC)C(=O)CN2C(=O)NC(C)(c3ccccc3)C2=O)c(=O)[nH]c1=O (centres undefined),10.3,4.0,2.3,-7.1,26.4
O=C(O)c1cc(S(=O)(=O)N2CC3CC3C2C(=O)O)c(Cl)cc1Cl (centres undefined),17.4,3.7,-6.4,-4.3,1.6
O=C1CC(C(=O)N2CCN(c3ccccn3)CC2)CN1Cc1ccccc1Cl (centres undefined),-28.3,17.6,3.0,20.1,-4.5
C[C@H]1C=C(C(=O)NC2CC2)O[C@@H](OCc2ccc(CO)cc2)C1,-4.8,-9.9,1.5,-15.5,10.9
C=CCN(c1ccc(C(=O)NCCN2CCOCC2)cc1)S(C)(=O)=O,12.2,8.4,-26.9,-1.3,2.7
CNC1=C(N(C(C)=O)c2ccc(Br)cc2)C(=O)c2ccccc2C1=O,.,.,77.8,.,94.1*
COc1cc(CN2CCc3ccccc3C2)ccc1O,36.4,14.3,95.4*,19.1,8.4
Cc1cc(-c2ccc(C)c(S(=O)(=O)NCC3CCN(Cc4cccc(F)c4)CC3)c2)on1,42.0,11.7,40.9,-3.3,41.7
O=C(/C=C/c1ccco1)Nc1nc(-c2ccc(F)c(F)c2)cs1,10.4,-96.1,.,-6.5,57.9*

# Source: PubChem
